Bm FixLJ act – increases Burkholderia fixLJ two-component signaling; B. multivorans fixK-promoter GFP reporter, 18 h; stronger effect = higher value; 0.3% of 29,000 active; AID 1918990; z-score (test concentration not listed);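 active = replicate mean overnight rise in green fluorescent reporter signal, 3 or more SD over negative controls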
An asterisk follows results filed as active; ! = not confirmed by another sample. The sample as a whole holds a higher share of hits than the screen did.

SMILES	Bm FixLJ act
Cc1ccccc1Cn1c2ccccc2c2cnn(CC(=O)N3CCC(C)CC3)c(=O)c21	-2.83
O=C(c1ccccc1-n1cncn1)N1CCCN(Cc2ccn[nH]2)CC1	0.37
CC1Cc2cc(C(=O)NCCSc3cn[nH]n3)ccc2O1 (stereo unspecified)	-3.41
CCCCCn1c(=N)c(S(=O)(=O)c2ccc(C)cc2)cc2c(=O)n3cc(C)ccc3nc21	-1.38
Cc1ccc2nc(SCC(=O)NC3CC(c4cc(=O)[nH]cn4)C3)[nH]c2c1 (stereo unspecified)	0.2
CCc1ccc(OCC(=O)Nc2c(C(=O)c3ccccc3)oc3ccccc23)cc1	-1.92
CCOc1ccc2ncc3c(-c4cccc(OC)c4)nn(-c4ccccc4)c3c2c1	3.31*
CC(C)c1cc(C(=O)NC(c2cnc3ccccc3c2)C2CC(O)C2)n(C)n1 (stereo unspecified)	-1.8
CCC(C)n1c(=N)c(S(=O)(=O)c2ccc(C)cc2)cc2c(=O)n3cc(C)ccc3nc21 (stereo unspecified)	5.73*
Cc1ccc2nc(SCC(=O)N3CCC4(CC3)CNC(=O)O4)[nH]c2c1	-0.85
Cn1cc(CN(C(=O)NCc2cc(C(F)(F)F)ccc2F)C2CC2)cn1	-0.4
Cc1nn(CCO)cc1CN1CCC2OCc3cnnn3C2C1 (stereo unspecified)	-0.99
NC1CC(c2cc(NCCN3CCCC3)nc(C3CC3)n2)C1 (stereo unspecified)	0.79
CC(=O)N1CCC(C(=O)Nc2c(C)cnn2Cc2cccc(C)c2)CC1	-2.01
Cc1ccccc1NC(=O)CCS(=O)(=O)c1cc(Br)cc2c1N(C(=O)C1CC1)CC2	0.43
CC(=O)c1ccc(N2CCN(C(=O)C3CCCN(S(=O)(=O)c4ccc(Br)s4)C3)CC2)cc1 (stereo unspecified)	-1.07
COc1ccc(C(=O)N2CC[C@@]3(C(=O)O)CCCN(C)[C@H]3C2)c(OC)c1	-4.36
O=S(=O)(c1ccccc1)c1nc(-c2ccccc2Cl)oc1N1CCCCCC1	3.2*
Cc1cc(C)cc(NC2=C(c3ccccc3)C(=O)c3ccccc32)c1	3.95*
COc1ccc(NC(=O)CC2C(=O)N(c3ccccc3)C(=O)N2CCC2=CCCCC2)cc1 (stereo unspecified)	-1.76
COc1ccccc1NC(=O)c1cc2c(C)nn(-c3ccccc3)c2s1	0.48
CCC(=O)N1CCc2cc(Br)cc(S(=O)(=O)N3CCN(c4ccccc4)CC3)c21	0.14
Cc1c(CNCCc2nc(-c3ccccn3)no2)[nH]c2ccc(Cl)cc12	0.85
Cc1cc(CC2CN(c3ncccc3C(N)=O)CC2O)on1 (stereo unspecified)	-0.34
CN(C)C(=O)CN1CCCN(C(=O)c2cc(-c3cccn3C)n[nH]2)CC1	0.68
SMILES	Bm FixLJ act
Fc1ccc(NCc2nc3ccccc3n2CCOc2ccccc2Cl)cc1	3.32*
CC(C)c1ccc(/C=C(\C#N)c2nc(-c3cc4ccccc4oc3=O)cs2)cc1	1.03
CNc1nccnc1-c1cccc(C(=O)N(C)CCc2scnc2C)c1	0.95
C=CCN(C(=O)CC1COc2ccc(C(=O)N(C)C)cc2N1C)C1CCCC1 (stereo unspecified)	1.29
O=C(Cn1ncc2c3ccccc3n(Cc3ccccc3)c2c1=O)NCc1cccs1	-0.73
O=C(O)c1ccc(NC(=O)c2cn(-c3ccccc3)nc2-c2ccc(Br)cc2)cc1	-0.52
O=C(CN1CCCCC1=O)N1CCC(n2cc(C3CCCCC3)nn2)CC1	0.51
N#C/C(=C\c1ccc(Cl)cc1)c1nc2ccccc2[nH]1	0.71
CCOc1ccc2c(C)c(C(=O)N3CCCC(CCC(N)=O)C3)oc2c1OCC (stereo unspecified)	-2.68
COc1cccc2c1C1(CCN(C(=O)c3cnc[nH]c3=O)CC1)OCC2	0.75
O=C1C2=C(Nc3ccccc3SC2c2ccc(C(F)(F)F)cc2)c2ccccc21 (stereo unspecified)	1.37
O=C(Cc1cccs1)NCC1CCN(C(=O)CC2NC(=O)NC2=O)CC1 (stereo unspecified)	-0.72
COc1cc(-c2nccn2CCCn2ccnc2C(C)C)ccn1	0.06
Cn1c(=O)c2nc3ccc(NC(=O)C(F)(F)F)cc3nc2n(C)c1=O	13.8*
O=C(Cn1ncc2c3ccccc3n(Cc3ccc(F)cc3)c2c1=O)NCCC1=CCCCC1	-0.48
CN(Cc1nc2ccc(F)cc2[nH]1)CC1CC(=O)N(c2ccccc2)C1 (stereo unspecified)	-1.05
CC(=O)N1CCN(C(=O)c2cc(F)ccc2OCCCN)CC1	-0.5
COc1cc(Cl)c(C)cc1Nc1nc2ccccc2nc1NS(=O)(=O)c1ccccc1	3.41*
CC(CCc1ccccc1)NC(=O)Cn1ncc2c3ccccc3n(Cc3ccccc3F)c2c1=O (stereo unspecified)	-1.75
CC(C)c1nnsc1CN1CCC(c2nnc3n2CCCCC3)CC1	-0.32
CC(C)CC(=O)N1CCC[C@]2(C1)CN(C1CCOCC1)CCC2O (stereo partly specified)	0.35
CN1CC[C@]2(C(=O)NCCOCCO)CCCN(C(=O)c3ccccn3)[C@@H]2C1	-1.02
CCC(=O)NC(C)C(=O)N1CCC2(CC1)OCCc1c2[nH]c2ccccc12 (stereo unspecified)	-0.37
Cc1cn2c(=O)cc(COc3ccc(NC(=O)c4cccc(F)c4)cc3)nc2s1	0.24
C=CCC(CC=C)(CNC(=O)C(=O)Nc1cccc(C(F)(F)F)c1)c1ccccc1	3.71*
SMILES	Bm FixLJ act
Cn1c2ccccc2c2cnn(CC(=O)NCc3ccc(Cl)cc3)c(=O)c21	-1.94
CCCc1nn(-c2ccc(Cl)cc2)c(=O)n1CC(=O)NCc1ccno1	-1.87
COc1ccc(-c2cc3nc(-c4ccccc4)cc(C(F)(F)F)n3n2)cc1	0.13
Cc1ccc(C(=O)N2CC(CO)C(CN3CCOCC3)C2)cc1Cl (stereo unspecified)	-0.79
CCCN1CCN(C(=O)Cn2ncc3c4ccccc4n(Cc4cccc(Cl)c4)c3c2=O)CC1	14.1*
COc1cc2c(cc1OC)C1(CCN(C(=O)Cn3cccn3)CC1)OCC2	-1.4
O=C(Cn1ncc2c3ccccc3n(Cc3cccc(Cl)c3)c2c1=O)NCCC1=CCCCC1	13.1*
CCC(=O)N1CCc2cc(Br)cc(S(=O)(=O)CCC(=O)Nc3cccc(C)c3C)c21	3.42*
Cc1ccc(OCCN)c(C(=O)NC2CCCC2Cc2ccc(F)cc2)c1 (stereo unspecified)	-0.7
Cc1ccc(CN2CCN(C(=O)c3ccccc3C#N)C(C)C2=O)cc1 (stereo unspecified)	-2.06
COc1cccc2c1C1(CCN(C(=O)CN3C(=O)CNC3=O)CC1)OCC2	0.66
O=C(C=Cc1ccccc1)N1CCC(O)[C@@](CC2CC2)(C(=O)O)C1 (stereo partly specified)	-0.47
Cc1ccc(S(=O)(=O)c2nc(-c3ccccc3Cl)oc2N2CCCCCC2)cc1	1.15
Cc1ccc(-c2cc(C(F)(F)F)n3ncc(-c4ccccc4)c3n2)cc1	0.44

Assay outcomes from PubChem BioAssay.
